# Data reported in ChEMBL document CHEMBL3433997, “St. Jude Leishmania screening dataset” (2016).
# Biological target: Hexose transporter 1 (Plasmodium falciparum) (UniProt O97467)
# Experiment: ST_JUDE_LEISH: Cytotoxicity at 2uM final concentration against transgenic Leishmania Mexicana promastigotes LmPfHT that are glucose transport deficient and complemented with the Plasmodium falciparum hexose transporter. Activity is measured by DNA content using SYBR green in vitro
# Type: functional
row,Compound,inhibition [%]
1,CC1(C)N=C(N)N=C(N)N1c1cc(Cl)c(Cl)cc1Cl,-2.74
2,O=C(NCCSCc1c(F)cccc1Cl)c1cnc2c(c1)nc(-c1c[nH]c(-c3ccccc3)n1)n2CCc1c[nH]cn1,2.22
3,COc1cc2nc(C)nc(Nc3ccc4c(ccn4Cc4ccccc4)c3)c2cc1OC,5.91
4,Cc1cc(CNCCCCCCCNCc2ccc(Cl)cc2)ccc1O,3.98
5,O=C(NCC1CCN(C/C=C/c2ccccc2)CC1)Nc1ccc(Oc2ccccc2)cc1,8.3
6,CCCN/C=N/c1cc(-c2csc(NC(=N)N)n2)cc([N+](=O)[O-])c1,-0.62
7,c1cc(-c2ccc(CN3CCN(c4ccncc4)CC3)cc2)cc(-c2nc3ccccc3[nH]2)c1,3.51
8,CNc1c2c(nc3ccc(NC(=O)CCCCCCc4ccccc4)cc13)CCCC2,8.7
9,COc1ccc(F)cc1-c1ccc(C(=O)N2CCCN(c3ccc(C#N)cn3)CC2)cc1,0.21
10,O=C(NCCCN1CCC(N2CCCCC2)CC1)c1ccc(N2CCOc3ccccc32)s1,0.98
11,NC(=O)c1cccc(Nc2nccc(Nc3ccc4[nH]c(-c5ccccc5)cc4c3)n2)c1,0.57
12,O=S(=O)(c1ccc(OCc2ccc(Cl)cc2)cc1)c1cc2c(c(-c3ccc(F)cc3)c1)CCN(CC1CC1)CC2,0.41
13,C[C@H](Cc1ccc(OCCNC[C@H](O)c2cccc(Cl)c2)cc1)NC[C@H](O)c1ccc(Cl)c(Cl)c1,1.89
14,CCc1c(C(=O)NC2CCC(N3CCC(c4ccccc4OC)CC3)CC2)[nH]c2ccc(OC)cc12 (stereo not given),2.5
15,COc1ccc(C2C(C(=O)Nc3ccccc3)=C(C)Nc3c(C(=O)Nc4ccccc4)cnn32)cc1 (stereo not given),0.21
16,CC(C)(C)c1ccc(NC(=O)c2ccc(CN3CCCN(Cc4cccc(O)c4)CC3)cc2)cc1,0.08
17,N#Cc1ccc(N/C(=N\c2ccc(-c3ccccc3)cc2)NCCc2c[nH]c3ccccc23)c(O)c1,8.49
18,C[C@@H](N/C(=N\c1ccc(-c2ccccc2)cc1)Nc1ccc(C#N)cc1O)c1ccc(Br)cc1,2.45
19,CC(C)Oc1cc2c(cc1NS(=O)(=O)c1ccc(-c3ccc(Cl)s3)cc1F)CCN(C)CC2,5.23
20,COc1cc(NC(=O)Nc2ccnc3ccccc23)cc(OC)c1,-0.6

row,Compound,inhibition [%]
1,COc1cc(C(C)C)ccc1N1CCN(CCCCNC(=O)c2ccc(NC(=O)c3ccc(Cl)cc3)cc2)CC1,1.59
2,Cc1c(C(=O)N2CCCC(C(F)(F)F)C2)sc2cccc(F)c12 (stereo not given),6.02
3,O=C(NCCCCCN1CCC(c2c[nH]c3ccccc23)C1)Nc1ccc(Cl)c(Cl)c1 (stereo not given),3.21
4,c1ccc(Oc2ccc(Nc3ccnc4cc(-c5ccc(CN6CCOCC6)o5)ccc34)cc2)nc1,-1.03
5,COc1ccc2c(NN=Cc3ccccc3)ccnc2c1,-2.08
6,CN1CCCN(Cc2ccc(-c3ccc(NC(=O)c4ccc(C#N)cc4)cc3)cc2)CC1,-0.51
7,Cc1ccc2[nH]c(C)cc(=NN=Cc3ccccc3F)c2c1,12.6
8,COc1cc(Cc2cnc(N)nc2N)cc(OCCCS(=O)(=O)O)c1OC,2.33
9,COc1cc(-n2cnc3cc(-c4ccc([N+](=O)[O-])cc4)sc3c2=O)ccc1OCCN1CCCC1,20
10,COc1cccc2cc(C(=O)N[C@@H](CC(C)C)C(=O)N[C@H](/C=N/NC(=O)OC(C)(C)C)CC(=O)OC(C)(C)C)oc12,6.98
11,CC(C)NCc1ccc(-c2cccc(CN3CCC(c4ccccc4)CC3)c2)c(C(=O)NCC2CCCCC2)c1,8.3
12,Cc1ccc(F)c(OCC2CCCN(c3ccc(C(=O)NC4CC4)cn3)C2)c1 (stereo not given),4.3
13,Cn1c(=O)c(-c2c(Cl)cccc2Cl)cc2cnc(Nc3ccc(N4CCOCC4)cc3)nc21,41
14,CC(C)C1C(O)=C(c2ccc3ccccc3c2)C(=O)N1Cc1ccsc1 (stereo not given),5.59
15,Cc1ccc(Nc2nccc(NCC(O)c3cccc(C(F)(F)F)c3)n2)cc1 (stereo not given),4
16,O=C(Nc1ccc(OC2CCN(Cc3ccc(F)cc3)CC2)c(Cl)c1)c1ccoc1,2.09
17,CCN(CC)CCN(Cc1ccc(-c2ccc(C(F)(F)F)s2)cc1)C(=O)Cn1c(CCc2cccc(F)c2F)nc(=O)c2ccccc21,2.39
18,O=C(Nc1cccc(-c2cccc(-c3nc4ccccc4[nH]3)c2)c1)Nc1ccc2c(c1)OCO2,4.48
19,COc1ccc(NC(=O)NC2CCN(CCCOc3cc(C)nc4ccccc34)CC2)cc1OC,1.97
20,Cc1cccc2nc(-c3cccc(-c4cccc(NC(=O)c5c[nH]cn5)c4)c3)[nH]c12,0.24
